Test results: paper PMC9911399, “Two distinct binding modes provide the RNA-binding protein RbFox with extraordinary sequence specificity”
Numbering of substitutions follows the chain as printed; changes in the protein carry UniProt numbers. Whole data set: some 16,000 sequences, median “ka relative to ugcaugu” near 0.0091, cut for the highest 2% near 0.032. The entries come from a sample that favours the highest values as a whole.

T1: RBFOX1 RRM (Homo sapiens, UniProt Q9NWB1 109-208)
T1 sequence: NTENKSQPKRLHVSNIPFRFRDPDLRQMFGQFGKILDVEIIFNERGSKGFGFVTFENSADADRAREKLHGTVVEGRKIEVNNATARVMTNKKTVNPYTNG

B1: UGCAGCC (DNA:RNA)
RNA: GGGAGACCGGAAUUCAGAUUGUCCUGCAGCCUUAAAUCCCGUCGUAGCCACCA
DNA 1: CAATCTGAATTCCGGTCTCCC
DNA 2: TGGTGGCTACGACGGGATT
B2: CGUUGGA (DNA:RNA)
RNA: B1 RNA with U25C, C27U, A28U, C30G, C31A
DNA 1: CAATCTGAATTCCGGTCTCCC
DNA 2: TGGTGGCTACGACGGGATT
B3: GGACCUA (DNA:RNA)
RNA: B1 RNA with U25G, C27A, A28C, G29C, C30U, C31A
DNA 1: CAATCTGAATTCCGGTCTCCC
DNA 2: TGGTGGCTACGACGGGATT
B4: GGGGGUC (DNA:RNA)
RNA: B1 RNA with U25G, C27G, A28G, C30U
DNA 1: CAATCTGAATTCCGGTCTCCC
DNA 2: TGGTGGCTACGACGGGATT
B5: GGGGUCU (DNA:RNA)
RNA: B1 RNA with U25G, C27G, A28G, G29U, C31U
DNA 1: CAATCTGAATTCCGGTCTCCC
DNA 2: TGGTGGCTACGACGGGATT
B6: CGGGGUC (DNA:RNA)
RNA: B1 RNA with U25C, C27G, A28G, C30U
DNA 1: CAATCTGAATTCCGGTCTCCC
DNA 2: TGGTGGCTACGACGGGATT
B7: GGGUCUU (DNA:RNA)
RNA: B1 RNA with U25G, C27G, A28U, G29C, C30U, C31U
DNA 1: CAATCTGAATTCCGGTCTCCC
DNA 2: TGGTGGCTACGACGGGATT
B8: CCGGGUC (DNA:RNA)
RNA: B1 RNA with U25C, G26C, C27G, A28G, C30U
DNA 1: CAATCTGAATTCCGGTCTCCC
DNA 2: TGGTGGCTACGACGGGATT
B9: CGGGUCU (DNA:RNA)
RNA: B1 RNA with U25C, C27G, A28G, G29U, C31U
DNA 1: CAATCTGAATTCCGGTCTCCC
DNA 2: TGGTGGCTACGACGGGATT

The binders below were run against T1, RBFOX1 RRM (assay: EMSA; HiTS-Eq, 1 nM pool, 10 min; buffer printed only for the single-RNA assays: 10 mM Tris pH 7.5, 150 mM NaCl, 3.4 mM EDTA, 0.001% NP-40, 30 C). Settings: tags: His6 N-terminal (pET28a); label: 5' 32P.
Procedure, shortened: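 Purified wild-type or mutant RbFox RRM at increasing concentrations was equilibrated with 1 nM of 5′-radiolabelled RNA carrying 7 randomized nucleotides for 10 min in 50 µL. Unbound RNA was separated by 8% native PAGE and sequenced. Relative association constants came from read-count changes of each RNA species compared with the control reaction, normalised to the cognate motif.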

Binder | binding signal
B1 | 0.0108 KA relative to UGCAUGU
B2 | 0.00714 KA relative to UGCAUGU
B3 | 0.0035 KA relative to UGCAUGU
B4 | 0.0306 KA relative to UGCAUGU
B5 | 0.0436 KA relative to UGCAUGU
B6 | 0.0407 KA relative to UGCAUGU
B7 | 0.00918 KA relative to UGCAUGU
B8 | 0.0244 KA relative to UGCAUGU
B9 | 0.0296 KA relative to UGCAUGU
